# UGM FP inh: inhibitors of M. tuberculosis UDP-galactopyranose mutase. P9WIQ1. purified UGM, fluorescence polarization probe displacement. inhibition, % at 10 µM. 320,000 compounds, 0.06% hits; in the data active = inhibition above about 10%, passing the limit was not always enough
# Vc quorum ag-1: inducers of Vibrio cholerae quorum light production without autoinducers; V. cholerae BH1578 lux reporter, luminescence, 6 h; activation, % at 18.7 µM; 350,000 compounds, 0.16% hits; AID 588436; in the data active = activation mostly above about 9.7%, no sharp cut-off
# TcdB GH inh: blocks C. difficile toxin B glycohydrolase activity; P18177; TcdB glycohydrolase enzymatic assay, plate reader; inhibition, % at 9.99 µM; 350,000 compounds, 0.24% hits; AID 652162; in the data active = inhibition above about 10%
# PrP 5UTR inh: suppresses PrP 5' UTR mRNA reporter expression | cell-based PrP 5' UTR mRNA reporter, plate reader | inhibition, % (concentration not given with the values) | 340,000 compounds, 0.35% hits | AID 488862; in the data active = inhibition above about 52%; also: 0 = median of the neutral control wells
# Y pestis TopoI: inhibitors of Yersinia pestis topoisomerase I | Y. pestis Topo-I cleavage product accumulation, plate reader | activity, % at 10 µM | 360,000 compounds, 0.064% hits | AID 504884; in the data active = activity above about 50%, passing the limit was not always enough
# Vc quorum ag-2: quorum light induction in BH1578 reporter strain. AID 602243. V. cholerae BH1578 lux reporter, luminescence, 6 h. shares compounds with Vc quorum ag-1. activation, % at 50 µM. 620 tested, under 10 active; call rule not given here
# The depositor's hits bear a star; i = inactive; · = not tested or not shown; + = active, no number. Most compounds without a hit are left out; they make up all but 0.65% or so of the library.
SMILES,UGM FP inh,Vc quorum ag-1,TcdB GH inh,PrP 5UTR inh,Y pestis TopoI,Vc quorum ag-2
C[C@H](CO)N1C[C@H](C)[C@H](CN(C)C(=O)Cc2ccccn2)Oc2ncc(C#C[C@@H](C)O)cc2C1=O,·,·,0.4,·,·,·
O=C(Nc1ccn(CCCNCc2ccccc2)c(=O)n1)OCc1ccccc1,·,-0.2,-1.5,-7.8,27.4,·
COCC#Cc1ccc2c(c1)O[C@@H](CN(C)S(=O)(=O)c1cccc(OC)c1)[C@@H](C)CN([C@H](C)CO)S2(=O)=O,·,·,1.5,·,·,·
CCC1C(=O)NCCN1C(=O)CCc1nnc(CCc2ccc(OC)cc2)o1 (stereo not given),-1.3,10.8,0.4,-19.5,9.9,0.5
COCC(=O)Nc1ccc2c(c1)C(=O)N(C)C[C@H](OC)[C@H](C)CN(C(=O)c1ccccn1)[C@@H](C)CO2,·,·,-0.1,·,·,·
O=C(O)c1cc(NC(=O)c2ccc([N+](=O)[O-])cc2)cc(NC(=O)c2ccc([N+](=O)[O-])cc2)c1,1.3,i,0.6,-23.5,-14.8,·
O=C(COC(=O)/C=C/c1ccccc1)NC1CCCC1,0.6,528.9*,-1.5,-15.4,2.2,475.8
C=CCn1c(-c2cc(OC)cc(OC)c2)n[nH]c1=S,1.7,22.2*,·,-24.8,3.7,0.1
COc1ccccc1NC(=O)CN1CCN(C(=O)C2CCCO2)CC1 (stereo not given),0.0,21.8,1.8,-6.5,8.0,6.3
CCCn1nnnc1SCC(=O)c1ccc2c(c1)OCCO2,-2.4,65.1*,·,-37.4,9.1,i
COC(=O)c1cnn(-c2nc(-c3ccccc3)cs2)c1N,2.2,70.0*,0.9,-42.4,7.3,-0.2
Cc1ccc(C)c(S(=O)(=O)N2CCN(C(=O)c3n[nH]c(=O)c4ccccc34)CC2)c1,1.5,31.6*,0.0,-11.6,3.0,322.7
C[C@H]1CN([C@@H](C)CO)C(=O)Cc2cc(NC(=O)CCN3CCOCC3)ccc2O[C@H]1CN(C)Cc1ccncc1,·,·,0.4,·,·,·
CCOC(=O)N(C)c1ccc(C(O)(C(=O)OC)C(F)(F)F)cc1 (stereo not given),2.2,·,·,-11.5,-3.8,·
O=C(C[C@H]1CC[C@@H](NC(=O)CN2CCOCC2)[C@@H](CO)O1)NCCc1ccncc1,·,·,-1.5,·,·,·
CCN1CCN(C(=O)c2ccc(COc3ccc(Cl)cc3)o2)CC1,2.6,12.5,·,-11.2,20.2,1.3
CCn1c(=O)n(C)c2c(=O)n(C)c(=O)n(C)c21,·,-5.9,0.4,7.6,-3.2,·
COc1cccc(-c2nc(OC(C)C)c3ccccc3n2)c1,-0.3,25.0*,·,-20.8,30.3,0.5
CC(C)CNC(=O)c1c2c(nc3ccccc13)-c1ccccc1CC2,1.2,16.7*,·,-16.5,0.4,0.2
Cc1cc(C)n2cc(COc3ccc4ccccc4c3)nc2n1,-0.4,+,0.8,-109.3,44.4,287.1
Clc1ccc(-c2cnc(Oc3ccccc3)nc2)cc1,·,2.2,·,-84.7,6.7,·
CCCN1C[C@@H](C)[C@@H](OC)CN(C)C(=O)c2cc(NC(=O)NC3CCCC3)ccc2OC[C@H]1C,·,·,-0.2,·,·,·
CCOC(=O)CSc1nc(C)cc(C)c1C#N,0.9,16.7*,·,-20.8,-6.2,0.0
Cc1ccc(C(=O)N(C)CC(=O)Nc2ccc(N3CCOCC3)cc2)s1,5.8,14.3,0.1,-32.6,-1.1,100.0
O=C(NC[C@H]1CC[C@@H]2[C@@H](CN2Cc2cccc(Cl)c2)O1)C1CC1,·,·,0.3,·,·,·
SMILES,UGM FP inh,Vc quorum ag-1,TcdB GH inh,PrP 5UTR inh,Y pestis TopoI,Vc quorum ag-2
COc1ccc(/C=N\NC(=O)C2COc3ccccc3O2)cc1O (stereo not given),-0.9,-0.5,5.0,-31.7,0.3,·
Cc1ccc(/C=N/Nc2cccc(C(=O)O)c2)s1,-0.4,i,·,40.3,-12.3,·
COc1cccc(CC(=O)OC(C)C(=O)Nc2ccc(N3CCOCC3)cc2)c1 (stereo not given),0.6,i,-2.3,-7.1,-6.3,·
COc1ccc(/C=N/NC(=O)c2cccc([N+](=O)[O-])c2)cc1O,0.9,-0.4,0.8,-8.4,-5.0,·
CCCCc1ccc(-c2ccc(Br)cc2)nc1,-1.2,i,0.9,-95.0,4.8,·
Cc1cc(COc2ccccc2O)on1,0.1,12.5,·,-12.1,-1.4,201.3
Cc1ccc(S(=O)(=O)Nc2ccc3c(c2)C(=O)N([C@H](C)CO)C[C@@H](C)[C@@H](CN(C)C(=O)CCCN(C)C)OCCCC[C@@H](C)O3)cc1,·,·,-1.3,·,·,·
O=C(CNc1cc(S(=O)(=O)N2CCOCC2)ccc1N1CCCC1)Nc1ccc(Cl)cc1,·,96.9*,-0.5,-12.6,6.7,0.0
Cc1ccc(C(=O)OCC(=O)Nc2ccccc2)cc1NC(=O)c1ccco1,-0.1,6.6,·,-7.1,5.3,0.4
CCOC(=O)c1cnc2c(-c3ccccc3)c(-c3ccccc3)nn2c1C,-0.2,-1.2,-0.2,-21.6,6.1,·
Cc1ccc(CN2C(=O)CCC2C(=O)NCCN(CC(C)C)CC(C)C)cc1 (stereo not given),4.3,12.5,·,-14.0,18.6,0.2
CO[C@H]1CN(C)C(=O)c2ccc(NC(=O)Nc3ccccc3F)cc2OC[C@@H](C)N(C)C[C@H]1C,·,·,0.5,·,·,·
COc1ccc(-c2ccc([C@H]3[C@@H](CO)N4C(=O)CNC[C@@H]34)cc2)cc1,·,·,0.2,·,·,·
CCOC(=O)Nc1ccc(S(=O)(=O)Nc2cc(C)nc(C)n2)cc1,0.6,12.5,·,-16.7,2.2,12.8
COc1ccc(-c2cc3nc4n(c(=O)c3s2)CCC4)cc1,1.9,-1.0,-1.6,34.7,0.9,·
CCN(Cc1ccncc1)C(=O)CCc1nnc(CCc2ccc(OC)cc2)o1,1.1,i,1.1,-12.7,7.7,·
O=C(N[C@@H]1CC[C@H](CCNC(=O)C2CCOCC2)O[C@@H]1CO)c1ccncc1,·,·,-1.1,·,·,·
CC(C)NC(=O)c1cnc(Sc2ncc(C(F)(F)F)cc2Cl)n1C,-3.4,12.5,·,-6.7,-4.3,-0.1
O=S(=O)(Nc1ccc(-c2ccc3nncn3n2)cc1)c1ccccc1Cl,2.5,i,0.9,-2.0,-7.6,·
C/C=C/c1ccc([C@H]2[C@@H](CO)N3C(=O)CN(C(=O)Nc4cccc(OC)c4)C[C@@H]23)cc1,·,·,0.5,·,·,·
CO[C@@H]1CN(C)C(=O)c2cc(NC(=O)Nc3c(C)noc3C)ccc2OC[C@@H](C)N(C(=O)Nc2cccc(Cl)c2)C[C@H]1C,·,·,-0.2,·,·,·
CO[C@H]1CN(C)C(=O)c2cc(NC(=O)c3nc4ccccc4s3)ccc2OC[C@H](C)N(Cc2cccnc2)C[C@H]1C,·,·,1.4,·,·,·
C[C@H](CO)N1C[C@H](C)[C@@H](CN(C)C(=O)Nc2cccc3ccccc23)Oc2ccc(NC(=O)CCCN(C)C)cc2C1=O,·,·,-0.8,·,·,·
CN(C(=O)Cn1cc(C(F)(F)F)cc(Cl)c1=O)C1CCS(=O)(=O)C1 (stereo not given),-0.4,14.3,-11.3,-6.0,-0.3,1.0
CN(Cc1cn[nH]c1-c1cc2ccccc2o1)CC1CCOCC1,2.6,25.1*,0.7,-40.2,-2.3,0.7
COc1ccc(-c2ccc(-c3nnc(Cc4ccc(OC)c(OC)c4)o3)cc2)cc1,3.1,14.3,·,-19.8,5.8,0.1
Cc1ccc(/C=C/C(=O)OCC(=O)NCCc2ccc(S(N)(=O)=O)cc2)o1,2.5,25.6*,0.7,-26.3,4.3,7.4
